Results filed as inconclusive are left out. Calls of active or inactive are those of the source. How the source made its calls, unless noted: active means hit-call score of the fitted dose curve at least 0.9, where 1 is the maximum; inconclusive means response in the unintended direction; inactive means score below 0.9.
Key:
[1] = system: Thyroperoxidase (TPO), gene 54314; assay: CCTE_Simmons_AUR_rTPO: CCTE's Amplex UltraRed Assay for Thyroperoxidase (TPO) Inhibition, Simmons Lab (AID 2283662);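 further: potency for loss of signal meaning inhibition of peroxidase activity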
How it was run: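 Endpoint is decreased Amplex UltraRed fluorescence after a 30-min, 37C reaction of rat thyroid microsomes with 300 uM H2O2. Eight test concentrations (5 nM–87.5 uM final) in 0.5% DMSO, three biological replicates each.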

[2] = CCTE_Simmons_CellTiterGLO_HEK293T: Viability Assessment in CCTE's Assays for Thyroperoxidase (TPO) Inhibition, Simmons Lab (AID 2283665);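 on AC50: cells exposed to compound for 24 h before readout; actives reduce ATP signal below DMSO vehicle meaning cytotoxicity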
How it was run: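 Luminescent ATP readout (CellTiter-Glo, 20 min at room temperature) after 24 hr exposure of HEK293T cells to 5 nM–87.5 uM final compound; signal loss relative to DMSO vehicle indicated cytotoxicity; dichlone titrated as positive control.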

[3] = Tanguay_ZF_120hpf_TR_legacy: (Legacy) Oregon State University Tanguay Lab 120 Hour Post-fertilization zebrafish Assay for Touch Response (AID 2283667)
How it was run: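 Binary touch-response endpoint in larvae at 120 hpf after static waterborne exposure from embryo stage (28°C, 0.64% DMSO vehicle, 5 uM trimethyltin chloride as positive control); embryos dead at 24 or 120 hpf excluded; fitted as gain versus DMSO.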

[4] = CCTE_Padilla_ZF_144hpf_TERATOSCORE: (Legacy) CCTE's 144 Hour Post-fertilization zebrafish Assay Teratoscore, Padilla Lab (AID 2283679; active means hit-call score of the fitted dose curve at least 0.9, where 1 is the maximum; inactive means score below 0.9;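 on AC50: zebrafish embryos with chorions exposed by immersion from 6-8 hpf to 5 dpf with daily renewal; teratogenicity score from eye scoring of death hatching and malformations at 144 hpf; higher score means more developmental defects relative to DMSO baseline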)
How it was run: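 Larvae scored by eye at 144 hpf for death, hatching and malformations after a day in clean Hanks'. Before that, daily-renewed exposure at 80 uM (0.4% DMSO, 26C) from roughly 6-8 hpf through 5 dpf, 4 embryos per chemical.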

[5] = STM_H9_OrnithineISnorm_perc: Stemina devTOX quickPredict H9 human embryonic stem cell (hESC)-based Assay for Ornithine (ORN) Metabolite Biomarker, Normalized (AID 2283712; active means hit-call score of the fitted dose curve at least 0.9, where 1 is the maximum; inactive means score below 0.9;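 further: ornithine released into spent medium during last day measured by mass spectrometry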)
How it was run: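 UPLC-HRMS readout: endogenous ornithine EIC area / 13C-ORN internal standard, then % of 0.1% DMSO median. H9 hESCs (pluripotent), 72h exposure, re-dosed with fresh media q24h; last 24-h spent media, deproteinized in 40% acetonitrile.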

[6] = STM_H9_CystineISnorm_perc: Stemina devTOX quickPredict H9 human embryonic stem cell (hESC)-based Assay for Cystine (CYSS) Metabolite Biomarker, Normalized (AID 2283713; active means hit-call score of the fitted dose curve at least 0.9, where 1 is the maximum; inactive means score below 0.9)
How it was run: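 UPLC-HRMS read-out: endogenous cystine peak area in spent medium, normalized to isotope-labeled internal standard and to median of 0.1% DMSO controls. Pluripotent H9 cells, 72h exposure, daily medium/compound replenishment; medium from last 24h sampled.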

[7] = STM_H9_OrnCyssISnorm_ratio: Stemina devTOX quickPredict H9 human embryonic stem cell (hESC)-based Assay for Ornithine (ORN):Cystine (CYSS) Ratio (AID 2283714)
How it was run: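 Ratio of internal-standard-normalized ornithine to cystine, measured by UPLC-HRMS in spent media from the last 24 h. H9 cells kept pluripotent, dosed 72 h with daily media and compound renewal; DMSO 0.1% serves as baseline.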

[8] = Tanguay_ZF_120hpf_ActivityScore_legacy: (Legacy) Oregon State University Tanguay Lab 120 Hour Post-fertilization zebrafish Assay Score for Activity (AID 2283742);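 on AC50: dechorionated Tropical 5D wild-type zebrafish embryos held singly per well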
How it was run: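 Binary scoring of mortality and morphology by brightfield at 24 and 120 hpf, summarised into one activity score from 18 components relative to DMSO. Wild-type Tropical 5D zebrafish, chorion removed at 4 hpf, static exposure 6–120 hpf, 28 °C.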

[9] = system: Thyroperoxidase (TPO), gene 445522; assay: CCTE_Simmons_GUA_TPO: CCTE's Guaiacol Assay for Thyroperoxidase (TPO) Inhibition, Simmons Lab (AID 2283750)
How it was run: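 Porcine thyroid microsomes (25 ug) in 200mM potassium phosphate, preincubated 30 s at 37C with compound (8 concentrations, 5 nM–87.5 uM) and 35mM guaiacol; 1mM H2O2 starts reaction. Absorbance change at 450nm over first 80 s; loss of signal versus DMSO, three replicates.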

[10] = molecular target: Luciferin 4-monooxygenase (Photinus pyralis) (UniProt P08659); assay: CCTE_Simmons_QuantiLum_inhib_2: CCTE's Firefly Luciferase Inhibition Assay, Simmons Lab (AID 2283767);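 on AC50: potency for inhibitors that lower luciferase luminescence relative to DMSO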
How it was run: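 Cell-free QuantiLum luciferase, 5 ng/well; compounds 5 nM–87.5 uM final, 8 conc, 0.5% DMSO; 30 min, 37C, dark. Detection reagent (150 uM D-luciferin, 147 uM dATP, CoA, DTT, pH 7.8 final) injected per well, kinetic luminescence. Triplicate biological replicates.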

[11] = read-out: matrix metalloproteinase-1 (MMP1), MMP1 (gene 4312); assay: LTEA_HepaRG_MMP1: Life Technologies and Expression Analysis (LTEA) Assay for matrix metalloproteinase-1 (MMP1) using HepaRG (AID 2283658; active means hit-call score of the fitted dose curve at least 0.9, where 1 is the maximum; inactive means score below 0.9); details: mRNA level, 48 h; actives raise or lower the signal
How it was run: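 In this screen, human liver HepaRG cultures receive each chemical in duplicate for 48 h (top 100 uM, 0.5% DMSO). MMP1 expression is then quantified by TaqMan qRT-PCR with ACTB/GAPDH/POLR2A normalization.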

[12] = read-out: Cytochrome P450 (CYP24A1_1), CYP24A1 (gene 1591); assay: LTEA_HepaRG_CYP24A1_1: Life Technologies and Expression Analysis (LTEA) Assay for Cytochrome P450 (CYP24A1_1) using HepaRG (AID 2283671; active means hit-call score of the fitted dose curve at least 0.9, where 1 is the maximum; inactive means score below 0.9); details: mRNA level, 48 h; actives raise or lower the signal
How it was run: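 Differentiated human HepaRG cells were exposed in duplicate for 48 h in serum-free induction medium to eight concentrations (top 100 uM, half-log steps, 0.5% DMSO). CYP24A1 mRNA was quantified by TaqMan qRT-PCR, normalized to ACTB, GAPDH and POLR2A, and fitted bidirectionally versus DMSO.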

Chain of Luciferin 4-monooxygenase (Photinus pyralis) (P08659 whole entry, looked up): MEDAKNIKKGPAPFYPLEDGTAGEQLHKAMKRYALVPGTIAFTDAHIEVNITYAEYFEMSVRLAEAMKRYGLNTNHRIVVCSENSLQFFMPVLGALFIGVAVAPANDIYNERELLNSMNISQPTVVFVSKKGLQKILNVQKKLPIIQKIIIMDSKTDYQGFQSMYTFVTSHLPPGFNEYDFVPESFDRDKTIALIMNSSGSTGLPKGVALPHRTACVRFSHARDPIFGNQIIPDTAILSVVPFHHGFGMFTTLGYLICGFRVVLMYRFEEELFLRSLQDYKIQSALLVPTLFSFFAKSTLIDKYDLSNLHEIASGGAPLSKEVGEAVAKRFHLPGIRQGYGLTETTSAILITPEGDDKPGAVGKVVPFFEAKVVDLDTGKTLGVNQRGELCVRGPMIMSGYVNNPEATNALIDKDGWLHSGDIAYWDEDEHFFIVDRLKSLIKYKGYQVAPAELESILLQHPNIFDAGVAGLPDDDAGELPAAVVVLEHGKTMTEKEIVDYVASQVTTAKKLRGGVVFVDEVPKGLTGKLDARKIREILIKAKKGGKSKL

Compound: c1ccc2c(c1)Nc1ccccc1S2
- AC50 [1]: 15 µM (active)
- AC50 [2]: 9.57 µM (active)
- outcome [3]: inactive
- AC50 [4]: 14.2 µM (active)
- outcome [5]: inactive
- outcome [6]: inactive
- outcome [7]: inactive
- outcome [8]: inactive
- AC50 [9]: 100 µM (active)
- outcome [10]: inactive

Compound: [N-]=[N+]=[N-]
- outcome [2]: inactive
- outcome [3]: inactive
- outcome [4]: inactive
- outcome [8]: inactive
- AC50 [9]: 26.5 µM (active)
- outcome [10]: inactive

Compound: c1ccc(OP(Oc2ccccc2)Oc2ccccc2)cc1
- AC50 [1]: 8.68 µM (active)
- outcome [2]: inactive
- outcome [3]: inactive
- outcome [8]: inactive
- outcome [10]: inactive

Compound: Nc1ccc(Cl)cc1
- AC50 [1]: 0.315 µM (active)
- outcome [2]: inactive
- outcome [8]: inactive
- outcome [10]: inactive

Compound: CCCCCCCc1ccc(O)cc1
- AC50 [1]: 10.2 µM (active)
- AC50 [2]: 10.1 µM (active)
- outcome [3]: inactive
- AC50 [4]: 6.11 µM (active)
- outcome [8]: inactive
- AC50 [10]: 43.6 µM (active)

Compound: CCOP(=S)(OCC)SCSCC
- AC50 [1]: 20.5 µM (active)
- AC50 [2]: 13.6 µM (active)
- outcome [3]: inactive
- outcome [4]: inactive
- outcome [8]: inactive
- outcome [10]: inactive

Compound: CCOP(=S)(Oc1ccc([N+](=O)[O-])cc1)c1ccccc1 (stereo unspecified)
- AC50 [1]: 10.2 µM (active)
- outcome [2]: inactive
- outcome [3]: inactive
- AC50 [4]: 1.19 µM (active)
- outcome [8]: inactive
- outcome [10]: inactive

Compound: CC(C)(C)OOC(C)(C)C
- outcome [11]: inactive
- outcome [12]: inactive
- outcome [8]: inactive

Compound: CCCCc1ccc(O)cc1
- AC50 [1]: 0.51 µM (active)
- AC50 [2]: 53.6 µM (active)
- outcome [10]: inactive

Compound: CC(C)(C)c1ccc(O)cc1
- AC50 [1]: 2.73 µM (active)
- AC50 [2]: 57.4 µM (active)
- outcome [3]: inactive
- AC50 [4]: 57.8 µM (active)
- AC50 [8]: 42.8 µM (active)
- outcome [10]: inactive

Compound: CCCCN(CCCC)SN(C)C(=O)Oc1cccc2c1OC(C)(C)C2
- outcome [3]: inactive
- AC50 [4]: 6.04 µM (active)
- outcome [8]: inactive

Compound: ClC1=C(Cl)C2(Cl)C3C(Cl)C(Cl)CC3C1(Cl)C2(Cl)Cl (stereo unspecified)
- outcome [3]: inactive
- AC50 [4]: 9.16 µM (active)
- outcome [8]: inactive
